The entries come from a sample that favours hits as a whole.
nsP2pro primary: blocks chikungunya virus nsP2 protease peptide cleavage; Q8JUX6; FRET peptide cleavage, nsP2pro, fluorescence 1 h; Potency, µM (top dose mostly 24.9 µM), for inactives: at the highest dose activity change, negative = inhibition, actives largely listed as inhibitors; 31,000 tested, 1.1% active; also: nearly all actives have a fitted effect of over 60% in size
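FRET cleavage of 2.5 uM peptide 2 by 150 nM CHIKV protease domain at pH 8.0 (Tris, Tween 20). Compounds at 7 concentrations (up to 25 uM) preincubated 15 min. Fluorescence read after 1 h at room temperature.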
CHIKV nsP2 cell: inhibits CHIKV nsP2 protease in cells | 450 tested, 10% active | Potency, µM (doses to about 51.1 µM), for inactives: at the top dose activity change, negative = inhibition, hits mostly inhibitors | cell-based CHIKV nsP2 protease reporter assay | shares compounds with nsP2pro primary | AID 1964100; also: nearly all actives have a fitted effect of over 70% in size
Target sequence (Q8JUX6 220-798 limits assumed): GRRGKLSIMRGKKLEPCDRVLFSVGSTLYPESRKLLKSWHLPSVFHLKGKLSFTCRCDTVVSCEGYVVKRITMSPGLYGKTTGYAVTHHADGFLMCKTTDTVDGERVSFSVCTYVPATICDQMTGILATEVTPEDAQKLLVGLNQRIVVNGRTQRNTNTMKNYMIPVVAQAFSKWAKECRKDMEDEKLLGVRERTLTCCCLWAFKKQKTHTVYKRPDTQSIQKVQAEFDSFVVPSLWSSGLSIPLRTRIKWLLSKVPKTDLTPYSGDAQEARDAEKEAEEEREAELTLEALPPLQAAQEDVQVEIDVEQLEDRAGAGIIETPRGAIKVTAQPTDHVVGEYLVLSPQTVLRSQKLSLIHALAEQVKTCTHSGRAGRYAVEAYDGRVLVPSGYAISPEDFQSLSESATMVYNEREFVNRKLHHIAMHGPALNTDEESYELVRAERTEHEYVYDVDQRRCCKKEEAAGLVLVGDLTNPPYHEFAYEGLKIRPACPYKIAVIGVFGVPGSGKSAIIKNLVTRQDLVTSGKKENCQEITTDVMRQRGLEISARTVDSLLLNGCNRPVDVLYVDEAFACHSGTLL
NSP2 full ctr: inhibits full-length CHIKV NSP2 enzyme. shares compounds with nsP2pro primary. Full-length CHIKV NSP2 protease enzymatic counterscreen. Potency, µM (doses to about 50.7 µM), without a hit: at the highest dose activity change, negative = inhibition, actives largely listed as inhibitors. 410 tested, 39% active. AID 1964101; also: nearly all actives have a fitted effect of over 65% in size
Furin counter: inhibits human furin in a CHIKV nsP2 protease selectivity counterscreen | Potency, µM (titrated, usually from 50.6 µM), without a hit: at the highest dose activity change, negative = inhibition, most hits filed as inhibitors | Recombinant human furin enzymatic counterscreen, fluorogenic substrate | 410 tested, 6% active | shares compounds with nsP2pro primary
NS23 peptide cs: blocks CHIKV nsP2 protease cleavage of endogenous NS2/3 peptide. AID 1964103. 410 tested, 34% active. shares compounds with nsP2pro primary. Potency, µM (doses to about 51 µM), inactives show top-dose activity change, negative = inhibition, most hits filed as inhibitors. Purified CHIKV nsP2 protease, endogenous NS2/3 peptide cleavage; also: nearly all actives have a fitted effect of over 55% in size
Papain cs: inhibits papain in a CHIKV nsP2 protease selectivity counterscreen. Potency, µM (doses to about 51 µM), for the others: top-dose activity change, negative = inhibition, actives largely listed as inhibitors. purified papain protease activity, enzymatic inhibition. shares compounds with nsP2pro primary. 410 tested, 5% active
nsP2pro conf qHTS: confirmation of CHIKV nsP2 protease inhibitors; shares compounds with nsP2pro primary; CHIKV nsP2 protease enzymatic activity, qHTS; 410 tested, 43% active; Potency, µM (highest dose often 25.5 µM), inactives show at the highest dose activity change, negative = inhibition, actives largely listed as inhibitors; also: nearly all actives have a fitted effect of over 75% in size
HCV NS3 4A cs: HCV NS3/4A protease inhibition, counterscreen | shares compounds with nsP2pro primary | HCV NS3/4A protease biochemical counterscreen | Potency, µM (highest dose often 50.9 µM), most hits filed as inhibitors | 410 tested, 20% active; also: nearly all actives have a fitted effect of over 55% in size
Numbers without * were called inactive; i = inactive; ? = inconclusive; [ ] = remark or other dose. Calls follow the shape of the full dose curve. % is scaled to controls: 0 for no effect and ±100 for the full control effect; potency is read from the fitted curve at half-maximal effect.

SMILES | nsP2pro primary | others
O=C(N1CCOCC1)N1CCN(c2ccc(Cl)cc2)CC1 | -1.1%
CC(C)NC(=O)OC[C@H]1C[C@@H]2CCN1C[C@@H]2c1cc(C2CCCC2)nc(-c2ccncc2)n1 | 5.01µM* | CHIKV nsP2 cell=-55.6%;NSP2 full ctr=6.51µM*;Furin counter=?;NS23 peptide cs=18.3µM*;Papain cs=-3.9%;nsP2pro conf qHTS=7.98µM*;HCV NS3 4A cs=10.3µM*
C=C1[C@@H](C)[C@H]2[C@H](Cc3ccccc3)NC(=O)[C@]23OC(=O)/C=C/C(=O)CCC[C@@H](C)C/C=C/[C@H]3[C@@H]1O | 2.48µM* | CHIKV nsP2 cell=0.708µM*;NSP2 full ctr=7.3µM*;Furin counter=-3.7%;NS23 peptide cs=8.19µM*;Papain cs=-11.6%;nsP2pro conf qHTS=1.13µM*;HCV NS3 4A cs=0.366µM*
O=C(O)Cc1cc(I)c(Oc2ccc(O)c(I)c2)c(I)c1 | 21.7%
CCCN1C[C@H](C)[C@@H](O)[C@](C)(O)[C@@H](CC)OC(=O)[C@H](C)[C@@H](O[C@H]2C[C@@](C)(OC)[C@@H](O)[C@H](C)O2)C(C)[C@@H](O[C@@H]2O[C@H](C)C[C@H](N(C)C)[C@H]2O)[C@](C)(O)C[C@H]1C (some centres not stated) | 3.6%
CC(CCc1ccc(O)cc1)NCCc1ccc(O)c(O)c1 (configuration not stated) | -16.3%
O=S(=O)(Nc1nccs1)c1ccc(NCc2ccc(Br)cc2O)cc1 | -15.9%
CCCCCCCC(=O)O | -4.7%
COc1ccc2c(c1)O[C@H](O[C@@H]1O[C@H](CO)[C@@H](O)[C@H](O)[C@H]1O)C(=O)N2 | -8.8%
O=c1c2ccc(Cl)cc2nc2sc(Nc3ccc4c(c3)CCC4)nn12 | i
NCCc1c[nH]c2ccccc12 | -22.1%
C=C1C(=O)O[C@H]2C1[C@H](OC(=O)/C(=C/CO)COC(=O)/C(C)=C/CO)CC(=C)[C@@H]1CC(=O)[C@@H](C)[C@@H]12 (some centres not stated) | 1.21µM* | CHIKV nsP2 cell=?;NSP2 full ctr=1.79µM*;Furin counter=-4.8%[17.3 µM];NS23 peptide cs=3.57µM*;Papain cs=-6.6%[17.2 µM];nsP2pro conf qHTS=0.873µM*;HCV NS3 4A cs=?
CNc1oc(-c2cccc3cnccc23)nc1C#N | 2.6%
O=C1N/C(=C\c2ccco2)C(=O)N1Cc1ccc(F)cc1 | i
CC1CCC(=O)CC(O)C(O)CC(=O)O1 (configuration not stated) | ? | CHIKV nsP2 cell=0.5%;NSP2 full ctr=4.6%;Furin counter=-7.2%;NS23 peptide cs=-9.3%;Papain cs=-5.8%;nsP2pro conf qHTS=-19.6%;HCV NS3 4A cs=i
O=C(O)C1NCc2[nH]cnc2C1c1ccccc1 (configuration not stated) | i
Cc1noc([C@@H]2CN(Cc3ccc[nH]3)C[C@H]2CO)n1 | i
CC(=O)N1CCC(C(=O)NCc2cccnc2N(C)Cc2ccccc2)CC1 | -7.3%
CCOC(=O)c1cnc2ccc(-c3cncc(NS(=O)(=O)c4ccccc4)c3)cn12 | 0.1%
OC[C@H]1O[C@@H](Oc2c(O)cc(O)cc2/C=C/c2ccc(O)cc2)[C@H](O)[C@@H](O)[C@@H]1O | 11.7%
CC/C(C)=C/C(=O)OC1C(OC2(C)CCC3C(C4C(C)CCC42)C3(C)C)OC(C)C(O)C1O (configuration not stated) | ? | CHIKV nsP2 cell=?;NSP2 full ctr=4.8%[17.3 µM];Furin counter=-17.0%[17.3 µM];NS23 peptide cs=-1.6%[17.2 µM];Papain cs=?;nsP2pro conf qHTS=-9.8%[8.62 µM];HCV NS3 4A cs=i
COC(=O)C1=CO[C@@H](O[C@@H]2O[C@H](CO)[C@@H](O)[C@H](O)[C@H]2O)[C@@H]2C(C)CC(=O)[C@]12O (some centres not stated) | 8.3%[10 µM]
O=c1ncn(Cc2ccccc2)c2ccc(-c3ccsc3)nc12 | -14.1%[39.2 µM]
O=S(=O)(Nc1ccccc1)c1ccc(NCc2cccc(Cl)c2O)cc1 | -23.3%
CC(C)=CCC/C(C)=C/CC/C(C)=C/CC/C(C)=C/CC1=C(C)C(=O)c2ccccc2C1=O | -27.4%
SMILES | nsP2pro primary | others
CC(C(=O)O)c1ccc(C(=O)c2cccs2)cc1 (configuration not stated) | -16.8%[39.2 µM]
O=C1OC(/C=C/c2ccccc2)=NC/1=C\c1cccnc1 | 7.8%
O=C(CCCCCCSc1ccc2ccccc2c1)NO | 29.4%
CC(Cc1ccc(O)c(O)c1)C(C)Cc1ccc(O)c(O)c1 (configuration not stated) | 9.88µM* | CHIKV nsP2 cell=33.8%;NSP2 full ctr=29.1µM*;Furin counter=-16.3%;NS23 peptide cs=20.6µM*;Papain cs=-15.7%;nsP2pro conf qHTS=7.98µM*;HCV NS3 4A cs=i
CCc1ccc(NCc2cc3cc4c(cc3n(CC(=O)Nc3ccc(Cl)cc3)c2=O)OCO4)cc1 | ? | CHIKV nsP2 cell=-1.4%
CCS(=O)(=O)N1CCN(c2ccc(Nc3ncc(C(N)=O)c(NC4CC4)n3)cc2)CC1 | -10.9%
CC1=C2CC3C(CCC3(C)O)C(C)(O)CC2OC1=O (configuration not stated) | 54.5%
COc1ccc(S(=O)(=O)NC[C@H]2Cn3c(-c4ccc(Cl)cc4)cnc3CO2)cc1 | i
COc1ccc(NC(=O)c2cc(-c3ccc(C)c(C)c3)nc3ccccc23)cc1 | -1.4%
Cc1cc(OCCN(C)C)c(C)c2c1CC[C@@H]([C@H](C)C(=O)NCc1cccs1)C2 | 37.2%[39.2 µM]
COc1ccc(C2Nc3ccccc3C(=O)N2Cc2ccccc2)cc1COc1c(C)cc(NC(C)=O)cc1C (configuration not stated) | -2.9%
CN1C(C(=O)Nc2ccc(OC(F)(F)F)cc2)=CC(c2cccs2)=NS1(=O)=O | -14.8%
CC1CCCC(C)N1C(=O)c1ccc2nc(-c3cccnc3)oc2c1 (configuration not stated) | 3.3%[39.2 µM]
Cc1ccc(C#Cc2cc(-c3nn(-c4nc(C(=O)O)cs4)c(CC4CC4)c3Cc3ccc(S(N)(=O)=O)c(F)c3)ccc2F)o1 | 3.98µM* | CHIKV nsP2 cell=0.13µM*;NSP2 full ctr=?;Furin counter=-22.4%;NS23 peptide cs=55.6%;Papain cs=23.1µM*;nsP2pro conf qHTS=-52.2%;HCV NS3 4A cs=i
C[C@]12C=CC(=O)C=C1CC[C@@H]1[C@@H]2[C@@H](O)C[C@@]2(C)[C@H]1CC[C@]2(O)C(=O)COC(=O)c1cccc(S(=O)(=O)O)c1 | -3.7%
Cc1noc(C2CN(C(=O)c3cc(-c4ccco4)[nH]n3)CC2c2ccccc2)n1 (configuration not stated) | 10µM* | CHIKV nsP2 cell=7.9%;NSP2 full ctr=8.19µM*;Furin counter=-9.3%;NS23 peptide cs=?;Papain cs=-13.4%;nsP2pro conf qHTS=8.96µM*;HCV NS3 4A cs=?
COc1ccccc1-c1cc(Nc2cccc(CS(N)(=O)=O)c2)ncn1 | 8.7%
COC(=O)C1=COC(OC2OC(CO)C(O)C(O)C2O)C2C(C)CC(=O)C12O (configuration not stated) | -13.8%[10 µM]

Bioassay records: PubChem BioAssay, National Center for Advancing Translational Sciences (NCATS)
